Some test systems named below: HCT-15 colon; HT29 colon; SNB-75 CNS; SNB-19 CNS; U251 CNS; PC-3 prostate; SK-MEL-5 melanoma; UACC-62 melanoma; LOX IMVI melanoma; SK-MEL-28 melanoma; SK-MEL-2 melanoma; EKVX NSCLC; SN12C renal; UO-31 renal; TK-10 renal; ACHN renal; CAKI-1 renal; A498 renal; CCRF-CEM leukemia; MOLT-4 leukemia.
Assay in all cases: NCI-60 one-dose screen, 48 h (100 = growth as untreated, 0 = no growth, -100 = all killed)
Details in all cases: 10 µM unless noted

This is part of a sample that, as a whole, favours compounds with a hit. Of some 83,000 tested, about 20% had one in any assay.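 The endpoint reported here, percent growth, reads 100 for growth as untreated, 0 for no net growth and -100 for all cells dead.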 A number with no mark means an inactive call. Activity calls are given as the source filed them. The calls were made as follows: active = growth percent below 10; inactive = the rest.

As to `Cc1ccc(-c2nc([P+](c3ccccc3)(c3ccccc3)c3ccccc3)c(Nc3ccccc3)o2)cc1`, the growth in the test with HCT-15 colon was 1.96% (active); in the test on HT29 colon it was -2.08% (active); with SNB-75 CNS it was -31.6% (active); in the test on SNB-19 CNS, 2.16% (active); in the test with U251 CNS, -16.2% (active); in the test on PC-3 prostate, 4.11% (active). Besides, the growth with SK-MEL-5 melanoma is -87.4% (active); in the test with UACC-62 melanoma it was -25.8% (active); in the test with LOX IMVI melanoma it was -8.29% (active); in the test with SK-MEL-28 melanoma, -42.3% (active); with SK-MEL-2 melanoma, -58.8% (active); in the test with EKVX NSCLC, -2.84% (active). The growth in the test on SN12C renal is 2.84% (active); with UO-31 renal, -23.5% (active); with TK-10 renal it was 8.06% (active); in the test on ACHN renal, -11.6% (active); in the test on CAKI-1 renal it was -27.8% (active); with A498 renal, -37.9% (active). The growth in the test on CCRF-CEM leukemia is 0.282% (active); with MOLT-4 leukemia, -9.22% (active).

Consider `CCOC(=O)C1=C(C)NC(=O)NC1c1c(Cl)n(-c2ccccc2)c2ccccc12` (stereo not given), for which the growth in the test on HCT-15 colon was 85.8%; in the test on HT29 colon, 80.7%; in the test with SNB-75 CNS, 84.8%; with SNB-19 CNS, 83.9%; with U251 CNS, 89.2%; in the test with PC-3 prostate, 56.7%. Besides, the growth with SK-MEL-5 melanoma was 75.4%; with UACC-62 melanoma it was 68.4%; in the test with LOX IMVI melanoma it was 89.3%; in the test with SK-MEL-28 melanoma, 94.1%; in the test with SK-MEL-2 melanoma, 102%; with EKVX NSCLC, 96.8%. Moreover, the growth in the test with SN12C renal was 92.7%; in the test with UO-31 renal it was 54.2%; in the test on TK-10 renal, 98.9%; with ACHN renal, 85.1%; in the test with CAKI-1 renal it was 70.7%; in the test on A498 renal, 78.2%. Further, the growth is 3.16% (active) in the test with CCRF-CEM leukemia and 78.8% in the test with MOLT-4 leukemia.

For the compound `COC1/C=C/OC2(C)Oc3c(C)c(O)c4c(O)c(c(C=NOC(c5ccccc5)c5ccccc5)c(O)c4c3C2=O)NC(=O)/C(C)=C/C=C/C(C)C(O)C(C)C(O)C(C)C(OC(C)=O)C1C` (stereo not given), the growth was 13.2% in the test on HCT-15 colon; -12.1% (active) in the test on HT29 colon; 17.2% in the test on SNB-75 CNS; 30.8% in the test on SNB-19 CNS; 10.4% in the test on U251 CNS; 9.81% (active) in the test on PC-3 prostate. In addition, the growth was 6.07% (active) in the test with SK-MEL-5 melanoma; -4.64% (active) in the test on UACC-62 melanoma; 0.468% (active) in the test on LOX IMVI melanoma; -7.28% (active) in the test with SK-MEL-28 melanoma; -24.9% (active) in the test on SK-MEL-2 melanoma; 20.4% in the test on EKVX NSCLC. Further, the growth with SN12C renal is 17.3%; in the test on UO-31 renal, 27.2%; with TK-10 renal, 30.9%; in the test on ACHN renal it was 20.3%; in the test with CAKI-1 renal, 14%; in the test on A498 renal, 58.5%. Further, the results for the growth in the test with CCRF-CEM leukemia and in the test with MOLT-4 leukemia were 13.5% and 5.43% (active), respectively.

Consider `COc1ccc(-c2ccccc2)cc1-c1c(Nc2cc(Cl)cc(Cl)c2O)c(=O)c1=O`, for which the growth with HCT-15 colon was 10.2%; in the test on HT29 colon, 44.6%; in the test with SNB-75 CNS it was -8.42% (active); in the test with SNB-19 CNS, 10.9%; with U251 CNS, 6.59% (active); in the test with PC-3 prostate, 12.5%. Further, the growth in the test with SK-MEL-5 melanoma was -40.7% (active); in the test on UACC-62 melanoma, 10.6%; in the test on LOX IMVI melanoma it was 7.28% (active); with SK-MEL-28 melanoma, 20%; in the test with SK-MEL-2 melanoma it was -26.5% (active); in the test on EKVX NSCLC it was 10.2%. The growth in the test on SN12C renal was 6.31% (active); in the test with UO-31 renal, 6.3% (active); in the test with TK-10 renal it was 12.8%; in the test with ACHN renal, 3.24% (active); in the test with CAKI-1 renal, -12.6% (active); in the test with A498 renal, -17.6% (active). Further, the growth in the test with CCRF-CEM leukemia is 19.5%; in the test with MOLT-4 leukemia, 13.2%.

Consider `N=c1c2c(-c3ccccc3)c(-c3ccccc3)oc2ncn1NC(=O)c1cccnc1`, for which the growth in the test with HCT-15 colon was 95.6%; in the test with HT29 colon, 104%; with SNB-75 CNS, 105%; in the test on SNB-19 CNS, 96.4%; in the test on U251 CNS it was 102%; in the test on PC-3 prostate it was 93.6%. Further, the growth in the test with SK-MEL-5 melanoma is 93.4%; in the test with UACC-62 melanoma it was 104%; in the test on LOX IMVI melanoma it was 95%; with SK-MEL-28 melanoma, 119%; in the test with SK-MEL-2 melanoma, 111%; in the test on EKVX NSCLC it was 96.1%. Besides, the growth in the test on SN12C renal was 102%; in the test with UO-31 renal it was 75.9%; in the test with TK-10 renal, 112%; with ACHN renal, 109%; in the test with CAKI-1 renal, 93.8%; with A498 renal it was 73.6%. For the same compound, the growth was 84% with CCRF-CEM leukemia and 89.9% with MOLT-4 leukemia.

As for `CCOC(=O)c1cnn(CC(O)CC)c1NC(=O)NCc1ccccc1C(F)(F)F` (stereo not given), the growth with HCT-15 colon is 103%; with HT29 colon it was 86.5%; in the test on SNB-75 CNS, 96%; with SNB-19 CNS, 104%; in the test with U251 CNS, 101%; with PC-3 prostate, 90.8%. Further, the growth in the test with SK-MEL-5 melanoma was 97.6%; with UACC-62 melanoma it was 88.5%; in the test with LOX IMVI melanoma, 95.5%; with SK-MEL-28 melanoma, 108%; in the test with SK-MEL-2 melanoma it was 87.3%; in the test with EKVX NSCLC, 91.8%. Further, the growth is 101% in the test with SN12C renal; 77.6% with UO-31 renal; 101% with TK-10 renal; 102% with ACHN renal; 77.6% with CAKI-1 renal; 105% in the test with A498 renal. Besides, the growth was 84.9% in the test with CCRF-CEM leukemia and 87.2% with MOLT-4 leukemia.

For the compound `C[C@@H]1O[C@@H](O[C@H]2[C@@H](OC(=O)[C@]34CCC(C)(C)C[C@H]3C3=CC[C@@H]5[C@@]6(C)C[C@H](O)[C@H](O[C@@H]7O[C@H](CO)[C@@H](O)[C@H](O)[C@H]7O)[C@@](C)(CO)[C@@H]6CC[C@@]5(C)[C@]3(C)C[C@H]4O)OC[C@@H](O)[C@@H]2O)[C@H](O)[C@H](O[C@@H]2OC[C@@H](O)[C@H](O[C@@H]3OC[C@](O)(CO)[C@H]3O[C@@H]3OC[C@@H](O)[C@H](O)[C@H]3O)[C@H]2O)[C@H]1O[C@@H]1OC[C@](O)(CO)[C@H]1O`, the growth in the test on HCT-15 colon was 86.4%; with HT29 colon, 60.3%; in the test on SNB-75 CNS, 92.6%; in the test on SNB-19 CNS, 80.7%; with U251 CNS, 42%; in the test on PC-3 prostate, 66%. For the same compound, the growth in the test on SK-MEL-5 melanoma is 88.3%; with UACC-62 melanoma, 79.2%; with LOX IMVI melanoma, 81.3%; with SK-MEL-28 melanoma, 9.31% (active); with SK-MEL-2 melanoma, 17.5%; in the test with EKVX NSCLC, 39.7%. Moreover, the growth in the test on SN12C renal is 25.5%; with UO-31 renal, 28.6%; with TK-10 renal it was 74.2%; in the test on ACHN renal it was 78%; in the test with CAKI-1 renal it was 71.8%; in the test on A498 renal it was 5.96% (active). Also, the growth is 86% in the test on CCRF-CEM leukemia and 86.6% with MOLT-4 leukemia.

For the origin of these results see PubChem BioAssay (NCI).
